VACV mCherry inh = qHTS for Stage-Specific Inhibitors of Vaccinia Orthopoxvirus: mCherry Reporter Primary qHTS | Vaccinia virus mCherry reporter infection, fluorescence | Potency, µM (series often up to 36.5 µM), usual class: inhibitors | hit rate 0.63% among 310,000; calls by dose curve; tested in A549 cells; note: nearly all actives have a fitted effect of over 35% in size
HCV inhibitor = qHTS Assay for Inhibitors of Hepatitis C Virus (HCV). Huh7.5.1 HCVcc-Cre infection, luciferase reporter, 44 h. Potency, µM (titrated, usually from 41.8 µM), most hits filed as inhibitors. hit rate 3.4% among 340,000. AID 651820, 2012
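HCVcc-Cre virus at an moi near 0.5 was added right after compound to cells cultured 4 h from seeding (1,000 cells/well). Luciferase activity was determined 44 h later, 15 min after substrate addition at RT.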
VACV Venus inh = qHTS for Stage-Specific Inhibitors of Vaccinia Orthopoxvirus: Venus Reporter Primary qHTS | Vaccinia virus Venus reporter expression, fluorescence | Potency, µM (top dose mostly 36.5 µM), usual class: inhibitors | hit rate 0.46% among 330,000 | AID 720580, 2013; calls by dose curve; tested in A549 cells; note: nearly all actives have a fitted effect of over 30% in size
HCMV antiviral = qHTS Assay for inhibitors of the human cytomegalovirus (HCMV); HFF cells, HCMV-luciferase reporter, 72 h; stronger effect = lower value; activity change, negative = inhibition, % at 57.5 µM; hit rate 4.5% among 410,000; AID 1259415, 2018; in the data active = activity change below about -60%; inconclusive = no clear call, values can overlap the other calls; inactive = above about -39%
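Two-dose cell screen: HFF monolayers treated with compounds and infected with luciferase-expressing HCMV at 1 PFU/cell, 72 h at 37C, then lysed for luciferase measurement.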
Sm TGR block = qHTS Assay for the Inhibitors of Schistosoma Mansoni Peroxiredoxins | Schistosoma mansoni thioredoxin glutathione reductase (TGR), Q962Y6 | purified TGR, DTNB reduction, TNB absorbance 405 nm | Potency, µM (titrated, usually from 114 µM), actives largely listed as inhibitors | hit rate 3% among 360,000 | AID 485364, 2010; note: nearly all actives have a fitted effect of over 60% in size
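TGR 20 nM + NADPH 100 uM (dispensed conc.), cpd preinc 15 min RT; start with NADPH (500 uM addition) then DTNB (15 mM addition). Kinetic TNB absorbance, 405 nm filter. Four-parameter Hill fit across titration.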
FMDV antiviral = High Throughput Screening for Foot and Mouth Disease Virus Antivirals; FMDV antiviral cell-based qHTS; Potency, µM (titrated, usually from 57.9 µM), most hits filed as inhibitors; hit rate 1.2% among 410,000; calls by dose curve; tested in HEK293T cells; note: read-out not given here; nearly all actives have a fitted effect of over 45% in size
Large screens that a line does not name were inactive; ! = not confirmed by another sample. This is a sample that favours compounds with a hit; in the whole collection about 9.3% have one here. Unless noted, calls come from the whole dose curve; as a rule, active = well fitted curve in the direction sought with a large enough effect; inconclusive = small, poorly fitted or top-dose-only effect, or another doubt; inactive = no such curve, though single readings can be large; an effect the other way counts as inactive or inconclusive.

Cc1ccc(NC(c2ccccc2)c2nc3ccccc3[nH]c2=O)cc1 (centres undefined)	HCV inhibitor inconclusive, HCMV antiviral inconclusive (no result: VACV mCherry inh, VACV Venus inh)
c1n[nH]c(NC2=NCCC2)n1	VACV Venus inh inconclusive
Nc1ccc([As](=O)(O)O)cc1	Sm TGR block 35µM
CCOC(=O)C(=O)NCc1ccc(/C=C2/N=C(C)C(C(=O)OCC)=C2O)o1	Sm TGR block 32µM
CN(C)c1ccc(/C=C/c2nc3ccccc3c(=O)[nH]2)cc1	FMDV antiviral 10µM
COc1cccc(C=C2SC(=S)NC2=O)c1	none (no result: Sm TGR block)
COc1ccc(C(=O)N2CCN(c3ncnc4c(-c5ccccc5)nsc34)CC2)cc1	FMDV antiviral inconclusive
CC(=O)Nc1ccc2nc(NC(=O)COc3ccccc3C)sc2c1	none
Cn1c(=O)[nH]c(=O)c2c1nc(N1CCCCCC1)n2Cc1cccc2ccccc12	FMDV antiviral inconclusive (no result: VACV mCherry inh)
CCC1CCCCN1S(=O)(=O)c1ccc(NC(=O)C2CCCO2)cc1 (centres undefined)	none
COc1ccc2c3c(c(=O)oc2c1)C1O[C@](c2ccsc2)(Cc2cc(C#N)ccc21)O3	Sm TGR block 6.3µM (no result: VACV mCherry inh, HCV inhibitor, VACV Venus inh, HCMV antiviral, FMDV antiviral)
Cc1nc(-c2ccc(C(=O)Nc3cccc(F)c3)cc2)cs1	HCV inhibitor 3.5µM, FMDV antiviral inconclusive
O=C(Nc1ccc(OC(F)F)cc1)c1ccccn1	HCV inhibitor inconclusive
O=C1c2ccccc2C(=O)N1OS(=O)(=O)c1ccccc1	Sm TGR block 1.3µM (no result: VACV mCherry inh, VACV Venus inh, HCMV antiviral, FMDV antiviral)
CCSc1nc(-c2ccccc2)nc(C(Cl)Cl)n1	VACV mCherry inh inconclusive, HCV inhibitor inconclusive, VACV Venus inh 10µM, HCMV antiviral -82.4
COc1cccc(-c2nc(CS(=O)(=O)CC(=O)Nc3c(C)cc(C)cc3C)c(C)o2)c1	HCMV antiviral -62.0 (no result: HCV inhibitor)
COc1ccc(-c2nnc(SCC(=O)N3CCOCC3)o2)cc1	none (no result: VACV mCherry inh)
CCc1c(C)nc2nncn2c1NCc1ccc(Cl)cc1	VACV Venus inh inconclusive, HCMV antiviral -69.2, FMDV antiviral inconclusive (no result: HCV inhibitor)
O=C(CNC(=O)c1ccco1)NCc1nc2ccccc2[nH]1	none (no result: VACV mCherry inh, VACV Venus inh)
COc1ccc(Nc2ncnc3ccc(C)cc23)cc1	HCMV antiviral -72 (no result: VACV mCherry inh, VACV Venus inh)
CSc1ccccc1-n1nnnc1SCC(=O)Nc1ccccc1C	HCV inhibitor 11.2µM (no result: VACV mCherry inh, VACV Venus inh)
CN1C(=O)C2C[C@@]3(Br)c4ccccc4N(OOSc4ccccc4)[C@H]3N2C(=O)[C@@H]1Cc1ccccc1 (some centres undefined)	HCMV antiviral -71.2 (no result: Sm TGR block)
COc1ccc(Nc2cc(Nc3ccc(OC)cc3)ncn2)cc1	none
O=C1CCCN1c1ccc(S(=O)(=O)NCCOc2ccccc2)cc1	none
CN(C)CCC(=O)C(Cc1ccccc1)c1ccccc1 (centres undefined)	VACV Venus inh inconclusive, FMDV antiviral inconclusive (no result: Sm TGR block)
CC(=O)Nc1ccc(S(=O)(=O)Nc2nccc(/C=C/c3ccc(Cl)cc3)n2)cc1	HCMV antiviral -73
Oc1[nH]c2ccccc2c1OCc1ccncc1	none (no result: VACV mCherry inh)
N#C/C(=C\c1ccc(-c2ccc([N+](=O)[O-])cc2)o1)C(=O)Nc1nc(-c2cccs2)cs1	HCV inhibitor 10µM (no result: VACV mCherry inh, VACV Venus inh)
Cc1cc(N2CCCC2=O)cc(C)c1S(=O)(=O)NCCOc1ccc(C(C)(C)C)cc1	VACV mCherry inh inconclusive, HCV inhibitor 11µM, VACV Venus inh inconclusive, HCMV antiviral -91, FMDV antiviral inconclusive
COC(=O)C1=C(C)N(Cc2ccccc2)C(=NCCCCO)N[C@H]1c1cccc(C(F)(F)F)c1	HCV inhibitor inconclusive
Cc1ccc(C(NC(=O)NC(C)c2ccccc2)C(Cl)(Cl)Cl)cc1F (centres undefined)	VACV mCherry inh 22µM, HCV inhibitor 10µM, VACV Venus inh inconclusive, HCMV antiviral -100, FMDV antiviral inconclusive
O=S(=O)(Nc1cccnc1)c1ccc(C2CCCCC2)cc1	VACV mCherry inh inconclusive, VACV Venus inh inconclusive, HCMV antiviral -65.7
CS(=O)(=O)c1ncc(Cl)c(C(=O)Nc2ccc(OC(F)F)cc2)n1	VACV mCherry inh inconclusive, HCV inhibitor inconclusive, VACV Venus inh inconclusive, Sm TGR block 7.9µM, FMDV antiviral 20µM (no result: HCMV antiviral)
COc1ccc(S(=O)(=O)Oc2ccccc2C(=S)N2CCOCC2)cc1	none (no result: VACV mCherry inh, HCV inhibitor, VACV Venus inh, FMDV antiviral)
CC(=O)N1C(=O)N(C)C2C1N(C(C)=O)C(=O)N2C (centres undefined)	none (no result: VACV mCherry inh)
Cn1nnnc1Sc1ncnc2scc(-c3cccc4c3sc3ccccc34)c12	HCMV antiviral -92, FMDV antiviral 28µM (no result: VACV mCherry inh, HCV inhibitor, VACV Venus inh, Sm TGR block)
COc1cccc(C(=O)Oc2cc3c4c(c2)C(C)=CC(C)(C)N4C(=O)C3=O)c1	HCV inhibitor inconclusive, HCMV antiviral -77 (no result: FMDV antiviral)
C=CCN1C(=O)S/C(=C\c2ccc(N3CCOCC3)cc2C)C1=O	HCV inhibitor inconclusive
COC(=O)C1=C(C)N(Cc2ccccc2)C(=NCc2cccc(C(F)(F)F)c2)N[C@H]1c1cccc(C(F)(F)F)c1	VACV mCherry inh 10µM, VACV Venus inh 28µM, FMDV antiviral 40µM (no result: HCMV antiviral)
CN(C)CC(C(=O)Cc1ccccc1)c1ccccc1 (centres undefined)	VACV Venus inh inconclusive, HCMV antiviral -97, FMDV antiviral 28µM (no result: Sm TGR block)
COc1ccc(Nc2ncnc3c2cnn3Cc2ccc(C)cc2)cc1	VACV mCherry inh inconclusive, HCV inhibitor 11µM, FMDV antiviral 28µM
O=C(CCNS(=O)(=O)c1ccc(Cl)cc1)N1CCCC1	HCMV antiviral -71
CCN(CC)S(=O)(=O)c1ccc(OC)c(NC(=O)COc2ccc3c(C)cc(=O)oc3c2)c1	HCV inhibitor inconclusive
Cc1cc(N2CCCCC2)nc2c(C)cccc12	none (no result: Sm TGR block)
Cc1ccccc1N1CC(C(=O)O)CC1=O (centres undefined)	HCV inhibitor inconclusive, HCMV antiviral -85
CN(C)C(=O)CSc1ncnc2scc(-c3ccccc3)c12	none
O=C(O)CC(NNC(=O)c1ccccc1)C(=O)Nc1cccc([N+](=O)[O-])c1 (centres undefined)	none (no result: VACV mCherry inh, VACV Venus inh)
Cc1ccccc1NC(=O)C1CCN(S(=O)(=O)c2ccc3c(c2)NC(=O)C(C)S3)CC1 (centres undefined)	none

Screens: PubChem BioAssay, National Center for Advancing Translational Sciences (NCATS)
